In the library only some 0.49% were active in any assay of this set; here they are far more common.
LDHA block = qHTS assay for inhibitors of human lactate dehydrogenase | L-lactate dehydrogenase A chain (Homo sapiens), P00338 | purified LDHA, NADH/diaphorase-resazurin fluorescence; stronger effect = lower value | activity change, % (values are at about 110 or 230 µM) | 480,000 compounds, 0.15% hits; in the data active = activity change below about -30%; inconclusive = mostly about -25% to -30%;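 also: plate controls were DMSO wells for no effect and wells without enzyme for full effect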
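LDH5 2 nM; NADH 0.06 mM, pyruvate 0.2 mM; 200 mM Tris pH 7.4, EDTA, Tween-20; 5 min RT. Detection: diaphorase 0.133 mg/mL + resazurin 37 µM, fluorescence ex540/em590 at 0 and 20 min; normalized to enzyme-free and DMSO wells.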
Tb PGK inh = qHTS Assay to Find Inhibitors of Phosphoglycerate Kinase. Phosphoglycerate kinase, glycosomal (Trypanosoma brucei brucei), P07378. PGK/GAPDH coupled, Kinase-Glo luminescence, 60 min. Potency, µM (highest dose often 57.5 µM), for inactives: at the highest dose activity change, negative = inhibition, usual class: inhibitors. 380,000 compounds, 0.043% hits. AID 602233, 2012; also: potency is read from the fitted curve at half-maximal effect; % is scaled to controls: 0 for no effect and ±100 for the full control effect; nearly all actives have a fitted effect of over 60% in size
Target sequence (P07378 whole entry, looked up): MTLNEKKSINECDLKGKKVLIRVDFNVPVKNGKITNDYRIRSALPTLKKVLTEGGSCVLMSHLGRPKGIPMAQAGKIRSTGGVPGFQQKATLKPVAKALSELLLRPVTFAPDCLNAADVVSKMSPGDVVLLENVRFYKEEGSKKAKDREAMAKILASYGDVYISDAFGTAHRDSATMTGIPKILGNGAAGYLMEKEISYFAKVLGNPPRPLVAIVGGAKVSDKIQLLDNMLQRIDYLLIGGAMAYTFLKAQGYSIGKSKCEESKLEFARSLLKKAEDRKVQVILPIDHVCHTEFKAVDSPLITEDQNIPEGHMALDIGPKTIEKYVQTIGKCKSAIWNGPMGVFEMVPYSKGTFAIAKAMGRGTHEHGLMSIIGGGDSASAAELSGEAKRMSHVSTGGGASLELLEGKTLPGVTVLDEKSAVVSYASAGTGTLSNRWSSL
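Luminescent ATP detection (Kinase-Glo Plus) follows a 60-minute room-temperature incubation, with wells lacking PGK as controls. Buffer: 100 mM TEA (pH 7.6), 5 mM MgCl2, 0.01% Tween-20. Coupling enzyme GAPDH (100 nM final) supplies unstable 1,3-BPG in-well.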
IDH1 R132H inh = qHTS for Inhibitors of mutant isocitrate dehydrogenase 1 (IDH1): qHTS | Potency, µM (series often up to 76.6 µM), inactives show at the top dose activity change, negative = inhibition, most hits filed as inhibitors | AID 602179, 2012 | 390,000 compounds, 0.093% hits | IDH1-R132H enzyme, NADPH consumption, diaphorase/resazurin fluorescence; also: potency is read from the fitted curve at half-maximal effect; % is scaled to controls: 0 for no effect and ±100 for the full control effect; nearly all actives have a fitted effect of over 65% in size
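IDH1-R132H (0.5 ug/mL) preincubated 30 min with compound, then NADPH (0.016 mM) and alpha-KG (2 mM) added; 80 min at RT, pH 7.5. Remaining NADPH coupled via diaphorase/resazurin to fluorescence (540/590 nm); concentration-response curves normalized to no-enzyme control.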
Vif-A3F inh = qHTS for Inhibitors of Vif-A3F Interactions: qHTS. HeLa A3F-eYFP + Vif (tagged APOBEC3F with the HIV-1 protein that degrades it), YFP fluorescence increase. Potency, µM (top dose mostly 46.1 µM), for inactives: at the top dose activity, negative = active. 390,000 compounds, 0.2% hits. AID 602313, 2012; also: potency is read from the fitted curve at half-maximal effect; % of control where 0% means no effect; nearly all actives have a fitted effect of over 65% in size
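Fluorescence increase (Ex 488/Em 500-530) after overnight compound treatment at 37 deg C flags inhibition of Vif-driven A3F-eYFP loss in stable HeLa A3F-eYFP/Vif cells seeded overnight beforehand.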
Pin1 inhibitor = qHTS Assay to Find Inhibitors of Pin1; AID 504891, 2011; Peptidyl-prolyl cis-trans isomerase NIMA-interacting 1 (Homo sapiens), Q13526; 390,000 compounds, 0.009% hits; Potency, µM (titrated, usually from 115 µM), for inactives: at the highest dose activity, negative = inhibition, usual class: inhibitors; Pin1 FP peptide displacement, HiFluor488, 10 min; active = well fitted inhibition curve with a large enough effect in the polarisation, with a control signal flat, not every such curve was filed as active; inconclusive = small, poorly fitted or top-dose-only effect, or effect the other way, or a change in a side signal; inactive = no such curve, though single readings can be large or run the other way; the % refers to the polarisation; also: potency is read from the fitted curve at half-maximal effect; % is scaled to controls: 0 for no effect and ±100 for the full control effect
Target sequence (Q13526 whole entry, looked up): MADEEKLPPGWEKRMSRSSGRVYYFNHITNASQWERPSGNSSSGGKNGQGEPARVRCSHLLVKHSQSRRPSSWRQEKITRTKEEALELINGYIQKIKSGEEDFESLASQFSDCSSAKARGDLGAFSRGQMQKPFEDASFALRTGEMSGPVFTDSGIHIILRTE
Vif-A3G inh = qHTS for Inhibitors of Vif-A3G Interactions: qHTS; Potency, µM (highest dose often 46.1 µM), inactives show top-dose activity, negative = active, most hits filed as inhibitors; AID 602310, 2012; 410,000 compounds, 0.076% hits; HeLa A3G-eYFP + Vif (tagged APOBEC3G with the HIV-1 protein that degrades it), YFP fluorescence, overnight; also: potency is read from the fitted curve at half-maximal effect; % is scaled to controls: 0 for no effect and ±100 for the full control effect; nearly all actives have a fitted effect of over 60% in size
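HeLa cells stably expressing Vif and C-terminally eYFP-tagged A3G, seeded overnight at 37 deg C, then exposed to compound by pintool overnight at 37 deg C. Rise in yellow fluorescence (Ex 488/Em 500-530, Acumen) marks blocked Vif-driven A3G degradation.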
Resorufin autofl = qHTS for Inhibitors of mutant isocitrate dehydrogenase 1 (IDH1): Cherrypicks Autofluorescence Interference; shares compounds with IDH1 R132H inh; Resorufin detection reagent fluorescence interference, cell-free; inhibition of signal, % at 51.2 µM; 750 tested, under 10 active; AID 623980, 2012;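 also: 0% = wells with normal resorufin and full inhibition = wells lacking resorufin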
IDH1 WT = qHTS for Inhibitors of mutant isocitrate dehydrogenase 1 (IDH1): Cherrypicks in WT IDH1; shares compounds with IDH1 R132H inh; WT IDH1 enzyme, NADPH diaphorase/resazurin fluorescence; Potency, µM (doses to about 115 µM), for the others: top-dose activity change, negative = inhibition, usual class: inhibitors; 750 compounds, 9% hits; AID 623995, 2012;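 also: potency is read from the fitted curve at half-maximal effect; 0% = full WT IDH1 enzyme control and full inhibition = no enzyme wells; nearly all actives have a fitted effect of over 55% in size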
IDH1 R132H conf = qHTS for Inhibitors of mutant isocitrate dehydrogenase 1 (IDH1): Confirmation of Cherrypicks; AID 624002, 2012; IDH1 R132H enzyme, NADPH diaphorase/resazurin fluorescence; 750 compounds, 83% hits; Potency, µM (highest dose often 76.6 µM), for the others: at the highest dose activity change, negative = inhibition, actives largely listed as inhibitors; shares compounds with IDH1 R132H inh; also: potency is read from the fitted curve at half-maximal effect; nearly all actives have a fitted effect of over 50% in size
An asterisk follows results filed as active; i = inactive; ? = inconclusive; · = not tested or not shown. Unless noted, calls follow the shape of the dose curve; as a rule, active = well fitted curve in the direction sought with a large enough effect; inconclusive = small, poorly fitted or top-dose-only effect, or another doubt; inactive = no such curve, though single readings can be large; an effect the other way counts as inactive or inconclusive.

SMILES	LDHA block	Tb PGK inh	IDH1 R132H inh	Vif-A3F inh	Pin1 inhibitor	Vif-A3G inh	Resorufin autofl	IDH1 WT	IDH1 R132H conf
Cn1c2ccccc2c(=O)c2c(=O)n(C3CCCCCC3)c(C3CCCCC3)nc21	0.6	-6.3%	9.27µM*	-5.2%	-13.3%	-4.2%	3.9	14.1µM*	2.82µM*
Cc1ccc(NC(=O)CN2C(=O)COc3ccc(S(=O)(=O)N4CCCCCC4)cc32)cc1Cl	-1.8	-9.4%	?	12.3%	27.0%	-8.0%	-8.3	0.3%	14.1µM*
Cc1cc(C)cc(CC(CC(=O)O)C(=O)Nc2cccc(C(F)(F)F)c2)c1 (configuration not stated)	4.2	·	·	·	·	·	·	·	·
O=C(c1ccncc1)N1N=C(c2ccc(Br)cc2)CC1c1ccccc1O (configuration not stated)	-4.0	-4.8%	35.5µM*	-11.1%	5.4%	-8.3%	0.9	2.3%	15.8µM*
CCOC(=O)CN1C(=O)S/C(=C\c2ccc(-c3ccc(C(=O)O)c(Cl)c3)o2)C1=O	0.4	?	7.5%	-1.8%	0.9%	1.8%	·	·	·
Cc1ccc(C(C(=O)NC2CCCCC2)N(C(=O)Cc2c[nH]c3ccccc23)c2ccccc2C)o1 (configuration not stated)	-0.4	-0.2%	?	-12.4%	0.1%	-13.8%	2.4	9.0%	7.08µM*
Cc1cc(C(=O)N2CCN(c3ccc(F)cc3)CC2)on1	-9.2	-5.8%	-3.8%	2.2%	-4.2%	3.4%	·	·	·
O=C1c2[nH]nc(-c3ccccc3O)c2C(c2ccc(Cl)cc2)N1Cc1ccco1 (configuration not stated)	-2.3	-0.9%	39.8µM*	5.5%	0.1%	-3.5%	-1.5	1.3%	28.2µM*
CC(=O)Nc1ccc(C2=NNC(=NCC3CCCO3)SC2)cc1 (configuration not stated)	-0.7	i	?	6.3%	39.1%	-0.5%	-5.3	364.1%	44.7µM*
COc1ccccc1Nc1nc(Cl)c(C=O)s1	-2.9	-1.2%	-1.3%	?	?	?	·	·	·
CC(C)C[C@@H](CN1CCC[C@@H]1CN1C(=O)C(=O)NC[C@@H]1Cc1ccccc1)N1C[C@H](Cc2ccccc2)N(CC2CCCCCC2)C(=O)C1=O	0.2	i	39.8µM*	?	0.1%	-17.5%	2.0	6.2%	20µM*
N#CC1=C(N)C(C#N)(C#N)C(c2cccnc2)C2COCC=C12 (configuration not stated)	-4.6	2.0%	?	-11.9%	-4.1%	-0.1%	3.6	46.9%	39.8µM*

From PubChem BioAssay
